The source made the active and inactive calls.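 Rule for the calls: active = compound cutting the TRPC4 channel signal by more than 30% at some tested dose, with a fitted dose response curve; inactive = no inhibition at any dose, or no curve fitted.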
What follows are compounds tested against Short transient receptor potential channel 4 (Mus musculus) (UniProt Q9QUQ5) (assay: TRPC4 channel inhibition, specificity check, SAR follow-up, selectivity assay for TRPC6 selective inhibitor project, cell-based, HEK293 TRPC4/mu-opioid, concentration-response, set 2 (AID 504866)). Conditions: DAMGO, membrane potential dye; series mostly up to 20 µM.
Chain of Short transient receptor potential channel 4 (Mus musculus) (Q9QUQ5 whole entry, looked up): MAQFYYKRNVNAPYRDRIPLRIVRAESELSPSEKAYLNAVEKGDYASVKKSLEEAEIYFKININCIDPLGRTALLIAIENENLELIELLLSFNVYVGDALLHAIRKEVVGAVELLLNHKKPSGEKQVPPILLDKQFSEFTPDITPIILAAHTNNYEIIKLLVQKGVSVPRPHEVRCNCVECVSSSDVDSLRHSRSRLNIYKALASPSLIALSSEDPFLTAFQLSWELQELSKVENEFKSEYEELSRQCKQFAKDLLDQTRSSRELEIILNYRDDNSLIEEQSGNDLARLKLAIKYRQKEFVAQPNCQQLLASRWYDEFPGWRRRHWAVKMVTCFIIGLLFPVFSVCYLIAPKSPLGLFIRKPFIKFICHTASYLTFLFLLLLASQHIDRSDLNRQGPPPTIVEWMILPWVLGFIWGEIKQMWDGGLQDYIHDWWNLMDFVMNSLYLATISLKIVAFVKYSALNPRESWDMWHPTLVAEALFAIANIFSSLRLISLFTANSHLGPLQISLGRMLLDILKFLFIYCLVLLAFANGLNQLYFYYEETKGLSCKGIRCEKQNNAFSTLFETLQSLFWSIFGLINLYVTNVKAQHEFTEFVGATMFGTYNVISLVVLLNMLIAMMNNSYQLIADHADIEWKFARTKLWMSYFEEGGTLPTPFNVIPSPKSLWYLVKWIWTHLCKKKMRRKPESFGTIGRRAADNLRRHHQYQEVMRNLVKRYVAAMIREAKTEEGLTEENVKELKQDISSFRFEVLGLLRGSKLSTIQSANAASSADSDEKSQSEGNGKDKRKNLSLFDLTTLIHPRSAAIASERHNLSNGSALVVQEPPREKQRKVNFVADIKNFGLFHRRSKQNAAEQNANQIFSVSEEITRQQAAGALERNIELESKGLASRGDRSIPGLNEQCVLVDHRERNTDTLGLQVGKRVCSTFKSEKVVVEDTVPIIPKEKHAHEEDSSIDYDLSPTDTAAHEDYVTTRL

outcome, inactive:
Clc1ccc(SCc2cc(N3CCCCC3)nc(-c3ccccn3)n2)cc1
CC(C)N1CCC(N2CCN(Cc3ccc4nsnc4c3)CC2CCO)CC1 (stereo unspecified)
CC(C)CN1CCN(Cc2ccc3nsnc3c2)CC1CCO (stereo unspecified)
CN1CCC(N2CCN(Cc3ccc4nsnc4c3)CC2CCO)CC1 (stereo unspecified)
Cc1ccc(C)c(N2CCN(C(=O)c3ccc4nsnc4c3)CC2)c1
CSCc1cc(N(C)c2ccccc2)nc(-c2ccccn2)n1
CN1CCN(Cc2ccc3nsnc3c2)CC1CCO (stereo unspecified)
CC(C)CCN1CCN(Cc2ccc3nsnc3c2)CC1CCO (stereo unspecified)
OCCC1CN(Cc2ccc3nsnc3c2)CCN1C1CCCC1 (stereo unspecified)
O=S(=O)(Cc1cc(N2CCOCC2)nc(-c2ccccn2)n1)c1ccccc1
OCCC1CN(Cc2ccc3nsnc3c2)CCN1CCCc1ccccc1 (stereo unspecified)
CSCc1cc(N2CCOCC2)nc(-c2ccccn2)n1
Cc1cccc(CN2CCN(Cc3ccc4nsnc4c3)CC2CCO)n1 (stereo unspecified)
Cc1ccccc1CN1CCN(Cc2ccc3nsnc3c2)CC1CCO (stereo unspecified)
O=S(=O)(Cc1cc(N2CCN(c3ccccc3)CC2)nc(-c2ccccn2)n1)c1ccccc1
CC(C)N1CCN(Cc2ccc3nsnc3c2)CC1CCO (stereo unspecified)

Reference: PubChem BioAssay AID504866 (Johns Hopkins Ion Channel Center, 2011)
